Test results: PubChem BioAssay AID1063 (University of Pittsburgh Molecular Library Screening Center, 2008)
Among all 200,000 compounds or so, about 18,000 (9%) were called active. For the sample, actives were picked, then their nearest neighbours and some compounds at random. A number with no mark means an inactive call. Cut-off read from the data, not from the text of the source: active = inhibition above about 50%; inactive = the rest. Where a SMILES comes first, the peptide text is derived from it. The star is where a group is joined. OPac = O=C(CO*)c1ccccc1; Bz = O=C(c1ccccc1)*

Assay: antileishmanial activity against promastigotes – primary screen (AID 1063);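 note: promastigotes grown with compound for 44 hours at 28 °C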
Conditions: Leishmania major promastigotes, resazurin fluorescence viability; at 10 µM; active compounds read high

| SMILES | inhibition |
| --- | --- |
| COc1cccc(/C=C/C(=O)Nc2ccc3c(c2)OCCO3)c1 | 13.7% |
| CCOP(=O)(OCC)C(Nc1cccc(C)c1)c1ccc(F)cc1 (stereo unspecified) | 61.2% (active) |
| O=C(NCc1nnc(SCC(=O)N2CCC(Cc3ccccc3)CC2)o1)c1ccco1 | 25% |
| O=C(C1CCCO1)N1CCN(C(=S)NC2CC2)CC1 (stereo unspecified) | -5.96% |
| CNc1nccc(-c2ccc(Cl)cc2)c1C#N | -6.29% |
| COc1cccc(C(=O)Nc2cccnc2)c1OC | -4.33% |
| Cc1nn(-c2ccccc2)c(-n2cccc2)c1C(=O)O | -0.36% |
| COc1cccc(-c2ccc(C#N)c(SCC(=O)NCCc3ccc(Cl)cc3)n2)c1 | 50.9% (active) |
| CN(C)c1ccc(Nc2c3c4c(cccc4n(C)c2=O)C(=O)c2ccccc2-3)cc1 | 59% (active) |
| Fc1ccccc1N=C1Nc2cccc3cccc1c23 | 8.76% |
| O=C(O)c1ccc(NC(=O)C2CCCCC2)cc1 | -6.65% |
| CC(C)OCC(O)CN1CCN(C(c2ccccc2)c2ccccc2)CC1 (stereo unspecified) | 0.57% |
| COc1ccc(-n2c(C)nn(CC3CC3)c2=O)cc1 | -6.72% |
| Cn1cc(CCC(=O)N2CCCC(C(=O)c3ccc(C(C)(C)C)cc3)C2)cn1 (stereo unspecified) | -0.59% |
| CC(C)N(C)C(=O)CCc1nnc(CCc2c[nH]c3ccccc23)o1 | -3.38% |
| CCOC(=O)COc1ccc(Cl)cc1C1NC(=O)NC(C)=C1C(C)=O (stereo unspecified) | 0.61% |
| COCCCNC(=S)N1CCCC(c2nc3cc(C)c(C)cc3[nH]2)C1 (stereo unspecified) | 0.93% |
| Cc1nc(C)c(C(=O)N(c2ccc(C)c(C)c2)C(C(=O)NCc2ccco2)c2ccccc2)s1 (stereo unspecified) | -1.53% |
| CC(=O)Nc1ccc(S(=O)(=O)N2CCSCC2)cc1 | 0.03% |
| COc1ccc(NC(=O)CN(Cc2ccccc2)S(C)(=O)=O)cc1OC | -6.14% |
| CCCCCC1CCC(c2nnc(SCC(C)=O)o2)CC1 (stereo unspecified) | -9.46% |
| O=C1N/C(=C/c2cccs2)C(=O)N1Cc1ccc(F)cc1 | -5.2% |

| SMILES | inhibition |
| --- | --- |
| COc1ccc(-c2nn(-c3ccccc3)cc2/C=C\C(=O)Nc2ccc(C(=O)O)cc2)cc1 | -5.87% |
| COc1ccccc1/C=N\Nc1cc(C)nc(-n2nc(C)cc2C)n1 | 98.9% (active) |
| COc1ccc(-c2[nH]ncc2CN(C)Cc2cc(C)[nH]n2)c(F)c1 | -3.28% |
| Fc1cc(F)c2nc(Nc3nc4c(F)cccc4s3)sc2c1 | 64.3% (active) |
| COc1ccc(S(=O)(=O)N2CCC(C(=O)OCC(=O)c3ccccc3)CC2)cc1[N+](=O)[O-] | -6.1% |
| O=C(Cn1c(-c2ccccn2)nc2ccccc21)NCCN1CCOCC1 | -2.96% |
| COc1cccc(OCCCN2CCCCCC2)c1 | 91.6% (active) |
| CCOC(=O)c1c(C2CC2)csc1NC(=O)CSCc1c(C)noc1C | 100% (active) |
| O=C1CCN(C(=S)NCCc2ccccc2)CC1 | -11.3% |
| Cc1nonc1NC(=O)CSc1nc2ccccc2cc1C#N | 1.85% |
| Cc1ccnc(NC(=O)c2ccc(NC(=O)c3ccco3)cc2)c1 | -2.95% |
| O=C(NCc1ccccn1)c1cc(Br)ccc1Cl | 17.5% |
| C/C(=N\NC(=O)NC1CCCCC1)c1ccc(OC(F)F)cc1OC(F)F | 46.4% |
| Cc1cc(N2CCN(S(=O)(=O)c3ccc(C)c(C)c3)CC2)c2ccccc2n1 | 98.6% (active) |
| Cc1ccc(Cl)cc1NC(=O)c1ccccn1 | -2.2% |
| CC(=O)NC(Cc1ccc(F)c(F)c1)C(=O)NC1CCN(C(=O)c2ccc(C)cc2)CC1 (stereo unspecified) | -6.89% |
| COc1cc(CC(=O)NCc2cccs2)cc(OC)c1OC | -3.33% |
| O=S(=O)(c1ccc(F)cc1)N1CCN(Cc2ccccc2C(F)(F)F)CC1 | 51.1% (active) |
| O=C(N1CCCCC1)N1CCN(C(=O)N2CCCCC2)CC1 | -3.35% |
| CC(C)(C)NCCCOc1ccc(Cl)cc1C(C)(C)C | 100% (active) |
| CCOC(=O)c1sc(=NC(=O)/C=C/c2cccs2)n(C)c1C | -7.45% |
| Oc1ccccc1/C=N/n1c(-c2cccs2)n[nH]c1=S | -8.08% |

| SMILES | inhibition |
| --- | --- |
| COc1cccc(NC(=S)NCc2ccccn2)c1 | -4.83% |
| C=CCOCCN(C)C1=NS(=O)(=O)c2ccccc21 | -5.84% |
| COC(=O)CSc1ncnc2c1cnn2-c1ccc(C)cc1C | 2.35% |
| NS(=O)(=O)c1cccc(NC(=O)COC(=O)/C=C/c2ccco2)c1 | -5.99% |
| O=C(CNC(=O)c1ccccc1)NCC(=O)OCC(=O)c1ccccc1 (Bz-Gly-Gly-OPac) | -9.69% |
| Cc1cc([N+](=O)[O-])nn1CCCC(=O)Nc1cccnc1Cl | -6.69% |
| CCOC(=O)N1CCN(Cc2nc(Cc3cccc(C(F)(F)F)c3)no2)CC1 | 4.8% |
| N#C/C(=C(\O)C(F)(F)F)c1nnc2n1CCCCC2 | -2.09% |
| COCCNC(=O)CN(C(=O)CCC(=O)Nc1cc(C)on1)c1ccc(C)cc1C | 2.39% |
| Cc1cccc2c1N(CCOc1ccccc1)C(=O)C2=O | 4.82% |
| CC(C)NC(=O)/C(C#N)=C\c1ccc(N(C)C)c(Br)c1 | 64.6% (active) |
| CCCCNC(=O)CCn1c(=S)[nH]c2cc3c(cc2c1=O)OCO3 | -1.74% |
| COc1ccccc1CNC(=O)c1ccc(SC)cc1OC | 66.9% (active) |
| CCn1c(-c2cccnc2Cl)nc2cc(C)c(C)cc21 | 10% |
| Cc1ccnc2nc(C(=O)Nc3nnc(-c4ccccc4)o3)nn12 | -14.4% |
| COc1ccccc1N1CCN(C(=O)c2ccc(Cl)c(S(=O)(=O)N3CCCC3)c2)CC1 | 1.35% |
| Cc1cccc(N2Cc3ccccc3C2=NC(=O)c2ccc(Cl)nc2)c1 | 4.02% |
| Cc1cccc2cc(CN(Cc3nnnn3Cc3ccccc3)C3CCCC3)c(=O)[nH]c12 | 36.7% |
| CCOC(=O)c1cnc(Nc2nc3ccccc3o2)nc1CSC(=S)N1CCCCC1 | 56.7% (active) |
| Cc1nc2ccccn2c1C(=O)NN=C1CCN(C)CC1 | 35.4% |
| CCN(CCCCOC(=O)c1ccc(OC)c(OC)c1)C(C)Cc1ccc(OC)cc1 (stereo unspecified) | 100% (active) |
| CC(=O)Nc1ccc(/C=N/NC(=O)c2cccs2)cc1 | -2.65% |
